The list is not random: actives were taken first. Their share in the collection is about 2.6%.
EWS-Fli inh: inhibitors of EWS/Fli oncoprotein transcriptional activity. A673 NR0B1-luciferase reporter, viability-normalised. inhibition, % at 12.6 µM. 350,000 tested, 0.67% active. AID 651661;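 active = mean inhibition of at least 50% after viability correction, with every replicate also passing that limit; inconclusive = mean reaches 50% but only one of two replicates passes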;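 note: firefly luciferase signal divided by Alamar Blue viability fluorescence both relative to DMSO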
TROY signal inh: TROY signaling inhibition. AID 1347056. 360,000 tested, 0.98% active. Q293 LMP1-TROYcd NF-kB luciferase reporter, 4 h. inhibition, % at 10 µM;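 active = compounds whose plate-normalised and pattern-corrected inhibition of the luciferase reporter signal at the single screening dose is 50% or more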
LGR2 inh: Drosophila LGR2 receptor signaling inhibition; HEK293 LGR2, CRE-luciferase, bursicon-stimulated, 4 h; inhibition, % at 9.99 µM; 380,000 tested, 0.35% active;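 active = drop in luminescence signal, shown as inhibition above about 50% in the replicate tests, limit read from the data, passing the limit was not always enough; inconclusive = probably only some replicates passing the limit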;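 note: agonist challenge used bursicon conditioned medium at about half maximal strength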
LMP1 NFkB inh: reduces LMP1-driven NF-kappaB luciferase signal | LMP1-induced NF-kappaB luciferase reporter cells, luminescence | inhibition, % at 12.5 µM | 350,000 tested, 0.69% active | AID 504558; in the data active = inhibition above about 41%; inconclusive = no clear call, values can overlap the other calls
TWEAK-Fn14 inh: TWEAK-Fn14 signaling inhibition. TWEAK-stimulated Fn14 reporter cells, luciferase luminescence, 8 h. inhibition, % at 10 µM. 360,000 tested, 2% active; in the data active = inhibition above about 50%
Large screens that a line does not name were inactive; ! = not active in a repeat.

O=C(CSc1cn(CC(=O)N2CCOCC2)c2ccccc12)N1CCOCC1	none (no result: EWS-Fli inh)
c1ccc(-c2nnc(N3CCN(c4ccccn4)CC3)c3ccccc23)cc1	none (no result: EWS-Fli inh, LGR2 inh)
COc1ccc(NS(=O)(=O)c2ccc(NC(=O)Cc3cccs3)cc2)cc1	TROY signal inh 65
Cc1ccc(C(=O)Nc2sc3c(c2C(=O)O)CCCCC3)o1	TWEAK-Fn14 inh 65 (no result: EWS-Fli inh)
CCC(NC(=O)Nn1cnnc1)(C(F)(F)F)C(F)(F)F	LMP1 NFkB inh 66.5 (no result: EWS-Fli inh, LGR2 inh)
c1c2c(cc3sc(N4CCCCC4)nc13)OCO2	TWEAK-Fn14 inh 73 (no result: EWS-Fli inh, LGR2 inh)
CC(=O)NC(Nc1c(C)n(C)n(-c2ccccc2)c1=O)C(Cl)(Cl)Cl (configuration not stated)	TROY signal inh 63
O=C(Nc1ccc(Cl)cc1)Nc1ccc(N2CCCC2)c(S(=O)(=O)Nc2ccccc2Cl)c1	TWEAK-Fn14 inh 74.8 (no result: EWS-Fli inh)
CCN(CC)CCNCC(=O)N1c2ccccc2CCc2ccc(NC(=O)OC)cc21	TWEAK-Fn14 inh 105
CCN(CC)c1ccc2c(O)cc(=O)oc2c1	TWEAK-Fn14 inh 86
C[C@@H]1CN([C@H](C)CO)C(=O)c2cc(NC(=O)Nc3ccc(C(F)(F)F)cc3)ccc2O[C@@H](C)CCCCO[C@H]1CN(C)C(=O)C1CCCCC1	none (no result: TROY signal inh, LMP1 NFkB inh, TWEAK-Fn14 inh)
COc1cc(OC)c(-c2c3cc(O)c(=O)cc-3oc3cc(O)c(O)cc23)cc1OC	TWEAK-Fn14 inh 62
CCCCNc1c(-c2ccc(OC)c(SC3CCCCC3)c2)nc2ccc(C)cn12	LGR2 inh 52.0!, TWEAK-Fn14 inh 59.2!
O=C(Nc1nc(-c2cccs2)cs1)c1cccc(S(=O)(=O)N2CCCCCC2)c1	none (no result: EWS-Fli inh, LGR2 inh)
CO[C@H]1CN(C)C(=O)c2cc(NC(=O)c3cc(C)on3)ccc2OC[C@@H](C)NC[C@@H]1C	none (no result: TROY signal inh, LMP1 NFkB inh, TWEAK-Fn14 inh)
O=C1CC(NNc2nc3ccccc3s2)C(=O)N1c1ccc(F)cc1 (configuration not stated)	TROY signal inh 69
Oc1ccc(N=Nc2ccccc2C(F)(F)F)c2cccnc12	LMP1 NFkB inh 72
O=C1CSC(=NC(=O)c2ccccc2)N1	TWEAK-Fn14 inh 69.2
CN1c2ccc(Br)cc2[C@@H]2[C@@H](CCN2S(=O)(=O)c2ccccc2)[C@H]1CO	none (no result: TROY signal inh, LMP1 NFkB inh, TWEAK-Fn14 inh)
CC1CCN(c2ccc(-c3cccs3)nn2)CC1	EWS-Fli inh 89, TROY signal inh 66, LGR2 inh 75, LMP1 NFkB inh 57, TWEAK-Fn14 inh 105
COc1ccc(Cl)c(-c2cc(C(=O)Nc3ccc(C)c(NS(C)(=O)=O)c3)[nH]n2)c1	none (no result: LMP1 NFkB inh)
C/C(=N\NC(=O)c1ccc(-c2ccccc2)cc1)C1C(=O)c2ccccc2C1=O	TROY signal inh 56
O=C(N/C(=C/c1ccc(Cl)cc1)c1nc2ccccc2[nH]1)c1ccco1	none (no result: EWS-Fli inh)
CNC[C@@H]1Oc2ccc(NS(=O)(=O)c3ccc(Cl)cc3)cc2C(=O)N([C@H](C)CO)C[C@H]1C	none (no result: TROY signal inh, LMP1 NFkB inh, TWEAK-Fn14 inh)
OC[C@@H]1[C@H](c2ccc(-c3ccc(F)cc3)cc2)[C@H]2CN(Cc3ccccn3)CCCCN12	none (no result: TROY signal inh, LMP1 NFkB inh, TWEAK-Fn14 inh)
COc1cccc(OCCSc2nnc3sc4ccccc4n23)c1	none (no result: EWS-Fli inh, LGR2 inh)
O=C(NCc1cccc(C(F)(F)F)c1)c1ccc(=O)[nH]c1	none
COCCNC(=O)C[C@H]1C[C@@H]2c3cc(NC(=O)CC4CC4)ccc3O[C@@H]2[C@H](CO)O1	none (no result: TROY signal inh, LMP1 NFkB inh, TWEAK-Fn14 inh)
COc1ccc2oc(=Nc3cccc(F)c3)c(C(N)=O)cc2c1	none
CCCOCCOC(=O)c1[nH]c2c(c1C)C(=O)CC(c1cc(OC)ccc1OC)C2 (configuration not stated)	EWS-Fli inh 56
C[C@@H]1CN([C@@H](C)CO)C(=O)c2cc(NS(=O)(=O)c3ccc(F)cc3)ccc2O[C@@H](C)CCCCO[C@H]1CN(C)Cc1ccc(C(F)(F)F)cc1	none (no result: TROY signal inh, LMP1 NFkB inh, TWEAK-Fn14 inh)
COc1ccc(CNc2nc(S(=O)(=O)c3ccccc3)c(Cl)s2)cc1OC	TWEAK-Fn14 inh 69.9
CC(=O)NC(CCS(C)(=O)=O)C(=O)Nc1c(F)cccc1F (configuration not stated)	LMP1 NFkB inh 72 (no result: EWS-Fli inh)
Cc1ccc(-n2nnnc2-c2nc3ccccc3s2)cc1	none (no result: EWS-Fli inh)
Nn1c(=S)[nH]c2sc3c(c2c1=O)CCCC3	TROY signal inh 75, TWEAK-Fn14 inh 53
CC(C)C#Cc1ccc2c(c1)O[C@H](CN(C)C)[C@H](C)CN([C@@H](C)CO)S2(=O)=O	none (no result: TROY signal inh, LMP1 NFkB inh, TWEAK-Fn14 inh)
CCOC(=O)c1ccc(NC(=O)CN2CCN(C(=O)C3CCCO3)CC2)cc1 (configuration not stated)	none (no result: EWS-Fli inh)
Cc1ccc(C(=O)OCn2ncc(Cl)c(Cl)c2=O)cc1	TROY signal inh 68, LMP1 NFkB inh 89, TWEAK-Fn14 inh 106 (no result: EWS-Fli inh, LGR2 inh)
COc1ccc(-c2cc(-c3nc4ccccn4c3NCc3ccccc3)ccc2OC)cc1	EWS-Fli inh 75.9, LGR2 inh 100.2
COC(=O)[C@H]1[C@H](CO)[C@H]2Cn3c(ccc(-c4ccccc4)c3=O)[C@H]2N1C(=O)CC1CC1	none (no result: TROY signal inh, LMP1 NFkB inh, TWEAK-Fn14 inh)
Cc1noc(C)c1NC(=O)N(C)C[C@H]1Oc2ccc(NC(=O)Nc3ccc(C(F)(F)F)cc3)cc2CC(=O)N([C@@H](C)CO)C[C@H]1C	none (no result: TROY signal inh, LMP1 NFkB inh, TWEAK-Fn14 inh)
COc1cc(CN2CCc3ccccc3C2)cc([N+](=O)[O-])c1O	none
O=C(CCN1C(=O)/C(=C/c2ccccc2Cl)SC1=S)Nc1cccnc1	TROY signal inh 57.3
O=C1C(=C(I)I)c2ccccc2-c2ccccc21	EWS-Fli inh 58.2, TROY signal inh 63.8, LGR2 inh 102.5, TWEAK-Fn14 inh 104.2
O=C(NNc1nc2ccccc2s1)Nc1ccc(Cl)c(Cl)c1	TROY signal inh 82, TWEAK-Fn14 inh 52
Cc1ccc(-c2cc(N)n[nH]2)cc1	none (no result: EWS-Fli inh, LGR2 inh)
CN(C)C(=O)C[C@@H]1C[C@@H]2c3cc(NC(=O)Nc4ccccc4)ccc3O[C@@H]2[C@H](CO)O1	none (no result: TROY signal inh, LMP1 NFkB inh, TWEAK-Fn14 inh)
O=C(Nc1cccc(/C=C/c2nc3ccccc3c(=O)[nH]2)c1)c1ccccc1Cl	TWEAK-Fn14 inh 72
C[C@@H]1CCCCO[C@H](CN(C)C(=O)C2CCCCC2)[C@H](C)CN([C@@H](C)CO)C(=O)c2cc(NC(=O)Cc3ccccc3)ccc2O1	none (no result: TROY signal inh, LMP1 NFkB inh, TWEAK-Fn14 inh)
CCOC(=O)N/N=C/c1ccc(N(CC)CC)cc1O	none (no result: EWS-Fli inh)
Cc1ccccc1-n1ncc2c([N+](=O)[O-])cc([N+](=O)[O-])cc21	TROY signal inh 51 (no result: EWS-Fli inh)
O=C(Nc1sc2c(c1C(=O)O)CCCCC2)c1cccs1	TWEAK-Fn14 inh 53
COc1cccc(C(=O)COc2cccc(NC(=O)c3cccc([N+](=O)[O-])c3)c2)c1	TWEAK-Fn14 inh 63.9 (no result: EWS-Fli inh, TROY signal inh, LGR2 inh)
COC(=O)[C@H]1[C@H](CO)[C@H]2Cn3c(ccc(-c4ccccc4)c3=O)[C@H]2N1C(=O)C1CC1	none (no result: TROY signal inh, LMP1 NFkB inh, TWEAK-Fn14 inh)
COc1cc(OC)cc(C(=O)O/N=C(\N)c2cccc(C)c2)c1	none
C[C@@H]1CCCCO[C@H](CN(C)C(=O)C2CCCCC2)[C@H](C)CN([C@@H](C)CO)C(=O)c2cc(NC(=O)c3ccncc3)ccc2O1	none (no result: TROY signal inh, LMP1 NFkB inh, TWEAK-Fn14 inh)
O=C(COc1ccccc1)NC(=S)N1CCc2ccccc21	none (no result: LGR2 inh)
CN1/C(=C\C=Nc2ccc3ccccc3c2)C(C)(C)c2ccccc21	TROY signal inh 66 (no result: EWS-Fli inh, LGR2 inh)
CC(Nc1c([N+](=O)[O-])c(=O)oc2ccccc12)C(Cl)c1ccccc1 (configuration not stated)	TWEAK-Fn14 inh 50 (no result: EWS-Fli inh)
CN(C)C(=O)C[C@H]1CC[C@H]2[C@@H](COC[C@@H](O)CN2C(=O)C2CC2)O1	none (no result: TROY signal inh, LMP1 NFkB inh, TWEAK-Fn14 inh)
COc1ccc(N2CC(C(=O)Nc3ccc4c(c3)OCCO4)CC2=O)cc1 (configuration not stated)	none
